High-throughput results: PubChem BioAssay, National Center for Advancing Translational Sciences (NCATS)
Many of the other results were omitted from the sample, so hits are more common in it than they were.
Pf Dd2 growth = blocks in vitro growth of P. falciparum Dd2 | P. falciparum Dd2 growth, SYBR Green, 72 h | Potency, µM (top dose mostly 28.9 µM), for inactives: at the top dose activity, negative = inhibition, most hits filed as inhibitors | 120,000 tested, 4.3% active; active means well fitted inhibition curve with a large enough effect;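 further: plate controls were DMSO vehicle for no effect and reference drug for full effect; nearly all actives have a fitted effect of over 65% in size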
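Infected erythrocytes (Dd2, 0.3% parasitemia, 2.5% hematocrit final) are added to compound in RPMI-1640/Albumax II medium, grown 72 h at 37C in low oxygen, then lysed with saponin/Triton-X containing SYBR Green and read by fluorescence.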
* = called active by the depositor; i = inactive; [ ] = remark or other dose. Potency means the concentration at half of the fitted maximal effect.

SMILES | Pf Dd2 growth
CC(=O)N1Cc2ccccc2CC2(CCN(CC3CCNCC3)C2)C1 (configuration not stated) | 12.7%
CNC(=O)C(C)(C)N1CCC[C@H]1C(=O)NCc1ccc(F)cc1 | i
COc1cc(NC(=O)CSc2nc3ccccc3nc2Cc2ccccc2OC)cc(OC)c1 | i
COc1ccc(C(=O)N2CCC(N3CCOCC3=O)CC2)cc1 | -10.1%
COCCn1c2c(c(=O)n1-c1ccccc1)CCN(Cc1ccncc1Cl)C2 | 24.3%[44.1 µM]
O=C(CC1CCOCC1)N1CCN(Cc2cccc(F)c2)CC1 | 47.8%
Cc1nnc2n1CCC(NC(=O)CCc1nc3ccccc3s1)CC2 (configuration not stated) | -21.5%
O=C(NCCn1cc(C2CCCNC2)nn1)c1ccc(F)cc1 (configuration not stated) | -14.6%
CC(C)(C)c1ccc(CSC2=Nc3ccccc3C3=NC(CC(=O)NCc4cccs4)C(=O)N23)cc1 (configuration not stated) | i
O=C(Cn1ccn2nc(-c3ccc(F)cc3)c(CO)c2c1=O)NCCc1ccc(Cl)cc1 | -5.2%
COc1ccc(C(=O)N[C@@H]2CCC[C@@H]2C(=O)Nc2cc(F)ccc2C)cn1 | 11.0%
COc1ccccc1N1CCN(C(=O)C2CC(=O)N(c3n[nH]c4cccc(F)c34)C2)CC1 (configuration not stated) | 7.08µM*
COc1ccc(N2CCN(C(=O)CSc3nc(-c4ccccc4)no3)CC2)cc1 | 2.82µM*
COc1ccc(C(=O)Nc2ccc(-c3noc([C@@H]4CCCN4Cc4ccc(Cl)cc4)n3)cn2)cc1 | 11.2µM*
COc1ncccc1C(=O)N1CCCC(c2[nH]ncc2Cc2ccccc2)C1 (configuration not stated) | -13.4%
CCNC(=O)NCC1c2cc(OC)c(OC)cc2CCN1C(=O)Nc1ccccc1OC (configuration not stated) | i
CN(C)[S+](=O)([O-])c1ccc2c(c1)OCCN(Cc1ccsc1)C2 | i
COCCNC(=O)c1ccc2c(c1)N(Cc1cc(C)ccc1C)C(=O)c1ccccc1S2(=O)=O | -24.7%
CC(C)N1CC2CCC(C1)N2Cc1ccc(C#N)cc1 | 6.6%[44.1 µM]
COc1cccc(CN2CC[C@H](c3nc4ccccc4[nH]3)C2)c1 | -21.3%[44.1 µM]
CN1CC(=O)N(C2CCCCC2)Cc2c(NCc3cccs3)ncnc21 | -12.1%
O=C(c1ccc(F)cc1)N1CCn2c(nnc2C2CC2)C1 | -10.5%[44.1 µM]
O=C(Nc1ccc2c(N3CCOCC3)ncnc2c1)c1ccccc1C(F)(F)F | i
CN(C)C(=O)c1ccn2nccc2c1 | -6.1%[44.1 µM]
COc1cccc(-c2cccc(CN3CCCC(C)(NC(C)=O)C3)c2)c1 (configuration not stated) | i
SMILES | Pf Dd2 growth
Cc1cnc(CCNC(=O)c2n[nH]c(=O)c3ccccc23)n1C1CC1 | i
CC(=O)N1CCN(C(=O)C[C@@H]2C[C@@H](C(C)C)[C@H](CC#N)C=C2C)CC1 | -9.7%[44.1 µM]
COc1cccc(C(=O)N2C(C(=O)NC3CC3)COC23CCN(C(=O)c2cccc(F)c2)CC3)c1 (configuration not stated) | i
O=C(NCC1(COc2cnccn2)C[C@@H](O)[C@@H](O)C1)c1nc2ccccc2[nH]1 (some centres not stated) | 0.4%
COCCC(=O)N1CCC(n2c(C)cnc2-c2ccncc2)CC1 | 33.7%
Cc1cnc(C2CCC2)n1CCNS(=O)(=O)c1ccccc1 | i
COc1ccc(NC(=O)CSc2nc(-c3ccccc3)c3ccccc3n2)cc1 | 26.6%
COc1ccc(CC(=O)NCc2ccc3c(c2)CCN3C(=O)c2cccc(C)c2)cc1 | i
Cc1ccsc1C(=O)N1CCC2(CC1)N=C(c1cccc(Br)c1)NO2 | -8.6%
CC(C)NC(=O)NC1CC2(CCN(C(=O)c3ccccc3)CC2)c2ccccc21 (configuration not stated) | -22.3%
Cc1ccc(C)c(N2CCN(C(=O)c3noc4c3CCCCC4)CC2)c1 | i
CN1c2cc(C(=O)N3CCN(c4ccccc4Cl)CC3)ccc2C(=O)N2CCCCC21 (configuration not stated) | 6.31µM*
CCS(=O)(=O)N1CCCCCCNC(=O)[C@@H]2C[C@@H](C(=O)N3CCN(c4ccccn4)CC3)C[C@@H]21 | -14.8%
CNC(=O)c1cc[nH]c1C1CCCN(C(=O)CCc2c(C)n[nH]c2C)C1 (configuration not stated) | 29.6%
CCc1ccccc1NC(=O)N1CCc2c([nH]c3ccccc23)C1c1ccc(C)cc1 (configuration not stated) | -20.3%
CN(Cc1ccnn1C)C1CCCc2ccccc21 (configuration not stated) | i
O=C(c1ccc(Cl)cc1)N1CC2(CCN(CC3CCCCC3)CC2)Cc2ccccc21 | 5.62µM*
Cc1ccc(-c2nc(S(=O)(=O)c3ccc(C)cc3)c(N3CCN(c4ccccc4)CC3)o2)cc1 | 24.8%
CCc1ccc(NC(=O)CN2C(=O)C3(SCC(=O)N3c3ccccc3)c3ccccc32)cc1 (configuration not stated) | 11.2µM*
CC(=O)N1CC2(CCCN(CC3CCCCC3)C2)Cc2ccccc21 (configuration not stated) | 10µM*
COCCNC(=O)[C@@H]1CCC[C@@H](NC(=O)NC2(c3ccccc3)CCOCC2)CN(C)C(=O)C1 | i
O=C(c1ccccc1)n1nc(-c2ccccc2)nc1NCc1ccc(F)cc1 | 13.0%
O=C(c1ccc(F)cc1)N1CCC(Oc2cccnc2)C1 (configuration not stated) | 12.2%
O=C(NCC1(O)CCCN(C(=O)Cc2cccc(O)c2)CC1)c1ccccc1 (configuration not stated) | -0.3%
Cc1cc(C)n(Cc2cc(C(=O)NC[C@H]3C[C@H]4C=C[C@H]3C43CC3)n[nH]2)n1 | -23.8%
SMILES | Pf Dd2 growth
Cc1ccc(NC(=O)c2cc(-c3ccc(Br)s3)nc3ccccc23)cc1F | -22.5%
CN1CCOc2c(C(=O)NCc3cccnc3)cc(-c3ccccc3O)cc21 | -7.7%[44.1 µM]
COc1c[nH]c(CN2CCN(C)C3(CCC(=O)N(C)CC3)C2)cc1=O (configuration not stated) | -10.8%
COCCN1CCCCCC(O)c2cc(C(=O)N3CCN(C(C)C)CC3)ccc21 (configuration not stated) | i
COc1ccc(C(C)NC(=O)COc2ccc(NC(C)=O)cn2)cc1OC (configuration not stated) | 21.0%
O=C(CSc1nc2c([nH]c3ccccc32)c(=O)n1-c1ccccc1)Nc1ccc2c(c1)OCO2 | 11.2µM*
Cc1cc(Cl)ccc1NC1CN(C(=O)OC(C)(C)C)C1 | -9.1%[44.1 µM]
COc1ccc(S(=O)(=O)N2Cc3ccccc3CC2C(=O)Nc2cc(Cl)ccc2Cl)cc1 (configuration not stated) | 10µM*
CC1(C)[C@H]2CC=C(CN3CCC(CCC(=O)N4CCN(c5ccccc5)CC4)CC3)[C@@H]1C2 | -10.1%
Cc1cccc(C)c1NC(=O)Nc1csc2c1CCCC2 | -15.7%
N#Cc1cccc(CN2CC[C@H]3C(=O)NCCCCCCN(Cc4ccncc4)[C@@H]3C2)c1 | 12.6µM*
CC1=C[C@@H](CNC(=O)CN(C)C)[C@H](C(C)C)C[C@H]1Cc1nc2ccccc2[nH]1 | i
O=C(c1ccc2c(c1)N(Cc1ccccc1F)C(=O)c1ccccc1S2(=O)=O)N1CCCCC1 | i
CCNC(=O)C1C(c2cccc(NC(=O)c3ccc(F)cc3)c2)OC(=O)N1Cc1cccc(Cl)c1 (configuration not stated) | i
CCOC(=O)c1c(NC(=O)COc2ccc(OC)cc2)sc(C(=O)N(CC)CC)c1C | 11.2µM*
Cc1cnc(-c2cccnc2)n1C1CCCN(C(=O)C2CC2)C1 (configuration not stated) | -22.2%
CCCCN(C)C(=O)c1cccc2c1CCN2C(=O)Nc1ccc(OC)cc1 | 14.1µM*
Cc1cccc(Oc2coc3cc(OCC(=O)NC4CCCCC4)ccc3c2=O)c1 | 10µM*
Cc1ccc(S(=O)(=O)N2CCCC(Cn3c(C)nc4cccnc43)C2)cc1F (configuration not stated) | i
COc1ccc2[nH]c3c(c2c1)CCN(C)C31CCN(C(=O)C2CCCC2)CC1 | i
O=C(CCc1c[nH]c2ccccc12)N1CCN2CCS(=O)(=O)N(C3CC3)C(=O)C2C1 (configuration not stated) | -25.4%
